Test results taken from PubChem BioAssay AID743314 (Broad Institute, 2014).
Results with a measured potency or affinity are listed apart. Records with an inconclusive call do not appear. The source made the active and inactive calls.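 The calls were made as follows: active = fitted half-maximal concentration no higher than twice the top tested dose, in every repeat run; inconclusive = repeat runs disagree, poor fit, or flat partial inhibition; inactive = the rest.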

The compounds below were run against Endoplasmic reticulum aminopeptidase 1 (Homo sapiens) (UniProt Q9NZ08) (assay: inhibition of human ERAP1 enzyme activity – biochemical, cherry-pick, set 2, plate reader, dose response (AID 743314;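 also: 0% = neutral control wells and -100% = L-leucinethiol positive control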)). Details: Recombinant ERAP1, Leu-AMC fluorescence, 60 min; series mostly up to 11 µM.
Chain of Endoplasmic reticulum aminopeptidase 1 (Homo sapiens) (Q9NZ08 whole entry, looked up): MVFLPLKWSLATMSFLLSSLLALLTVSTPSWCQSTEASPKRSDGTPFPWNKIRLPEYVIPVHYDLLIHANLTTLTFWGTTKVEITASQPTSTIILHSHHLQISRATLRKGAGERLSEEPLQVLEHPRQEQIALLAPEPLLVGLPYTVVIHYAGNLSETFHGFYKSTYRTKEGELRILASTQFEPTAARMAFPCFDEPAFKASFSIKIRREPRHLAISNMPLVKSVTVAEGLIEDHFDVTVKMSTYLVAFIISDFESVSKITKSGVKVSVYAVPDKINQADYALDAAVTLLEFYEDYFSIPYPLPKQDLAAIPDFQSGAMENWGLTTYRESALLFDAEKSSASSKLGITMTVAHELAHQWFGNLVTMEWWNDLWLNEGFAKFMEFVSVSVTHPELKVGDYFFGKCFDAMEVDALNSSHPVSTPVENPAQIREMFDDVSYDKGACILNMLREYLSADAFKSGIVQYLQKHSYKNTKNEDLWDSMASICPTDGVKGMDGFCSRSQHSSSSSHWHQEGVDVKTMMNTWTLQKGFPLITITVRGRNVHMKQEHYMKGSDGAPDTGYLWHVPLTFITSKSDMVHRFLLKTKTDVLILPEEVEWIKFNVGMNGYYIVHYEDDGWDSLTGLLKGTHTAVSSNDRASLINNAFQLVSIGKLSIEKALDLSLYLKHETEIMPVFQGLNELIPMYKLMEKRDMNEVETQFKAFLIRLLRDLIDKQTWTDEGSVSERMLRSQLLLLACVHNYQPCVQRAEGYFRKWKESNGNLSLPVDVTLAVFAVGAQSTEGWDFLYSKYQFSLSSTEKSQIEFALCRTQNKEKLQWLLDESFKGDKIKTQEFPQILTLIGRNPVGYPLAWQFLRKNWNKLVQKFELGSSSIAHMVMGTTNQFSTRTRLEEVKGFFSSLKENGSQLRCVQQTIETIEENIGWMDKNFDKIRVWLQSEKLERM

outcome, inactive:
Cc1cccc(NC(=O)Nc2ccc3c(c2)C(=O)N(C)[C@H]2CC[C@H](CC(=O)O)O[C@H]2CO3)c1
CC(C)c1ccc(OC(=O)c2cccc(S(=O)(=O)N3CCN(C)CC3)c2)cc1
CN(C)C(=O)c1cccc(-c2ccc3c(c2)[C@H]2[C@H](CCN2Cc2nccs2)[C@@H](CO)N3)c1
O=C(CSc1n[nH]c(-c2cccs2)n1)NC1CCS(=O)(=O)C1 (centres undefined)
CCc1ccccc1NC(=O)CCC(=O)N1CCN(C(C)=O)CC1
COc1ccc(CCC(=O)NC2CCCc3ccccc32)cc1OC (centres undefined)
COc1ccc2c3c(n(C)c2c1)[C@@H](CO)N(C)CC31CN(C(=O)c2cccnc2)C1
CCCCCCc1c(C)c2ccc(OCC(=O)N[C@@H](Cc3ccccc3)C(=O)O)cc2oc1=O
CCOC(=O)C1CCN(S(=O)(=O)c2ccc3c(c2)CC(=O)N3C)CC1
CC(=O)Nc1ccc2nc(NC(=O)CN3CCOCC3)sc2c1
CC(OC(=O)c1cc(=O)[nH]c2ccccc12)C(=O)Nc1ccccc1F (centres undefined)
COc1ccc(CN(C)C[C@H]2Oc3c(NC(=O)NC4CCCCC4)cccc3C(=O)N([C@H](C)CO)C[C@@H]2C)cc1
COCCN(CC(=O)Nc1cccc(C)c1C)C(=O)CN1C(=O)NC2(CCCCC2)C1=O
Cc1ccc(-c2cc(C(=O)N3CCCC3)c3ccccc3n2)s1
O=C(O)[C@@H]1[C@@H](CO)[C@@H]2Cn3c(ccc(/C=C/c4ccccc4)c3=O)[C@@H]2N1Cc1ccc2c(c1)OCO2
CC(=O)N1CC[C@@H]2[C@@H](CO)N(C)c3ccc(-c4ccc(C#N)cc4)cc3[C@@H]21
C/C=C/c1ccc([C@H]2[C@@H](CO)N(C(=O)CC)[C@@H]2CNCC2CCCCC2)cc1
C[C@@H]1CN([C@@H](C)CO)C(=O)c2cc(NC(=O)CCN3CCOCC3)ccc2O[C@@H]1CN(C)S(=O)(=O)c1ccccc1
COc1ccc(NC(=O)Nc2cccc3c2O[C@H](CN(C)Cc2ccc(C(=O)O)cc2)[C@H](C)CN([C@H](C)CO)C3=O)cc1
COc1cccc(-c2ccc([C@H]3[C@H]4CN(C(=O)c5cccnc5)CC(=O)N4[C@H]3CO)cc2)c1
COc1ccc(CN(C)C[C@H]2Oc3c(NC(=O)NC4CCCCC4)cccc3C(=O)N([C@@H](C)CO)C[C@@H]2C)cc1
COc1ccc2c3c([nH]c2c1)[C@H](CO)N(S(=O)(=O)c1cn(C)cn1)CC31CCN(CC2CCCCC2)CC1
Cc1ccc(CN2C(=O)CCC2C(=O)NCCN2CCN(c3cccc(Cl)c3)CC2)cc1 (centres undefined)
CCn1c(SCC(=O)NCc2ccccc2)nnc1C(CO)NC(=O)c1ccccc1 (centres undefined)
O=c1cc(CN2CCN(Cc3ccccc3)CC2)c2ccc(O)cc2o1
COc1ccccc1-c1cn(CC[C@H]2CC[C@H](NS(=O)(=O)c3ccccc3C)[C@@H](CO)O2)nn1
Cc1nc2ccc(NC(=O)c3ccc(=O)[nH]c3)cc2s1
CN1CCN(S(=O)(=O)c2cccc(C(=O)Nc3cc(Cl)ccc3N3CCOCC3)c2)CC1
COc1ccc(CN(C)C[C@H]2OCCCC[C@@H](C)Oc3ccc(NS(=O)(=O)c4cccs4)cc3C(=O)N([C@@H](C)CO)C[C@@H]2C)cc1
COc1ccc(-c2c(C)c3ccc(O)cc3oc2=O)cc1OC
O=S(=O)(O)c1ccc(N2N=C(c3ccccc3)CC2c2ccccc2)cc1 (centres undefined)
CN(Cc1ccccc1)C(=O)c1ncn(C)c1C(=O)N(C)Cc1ccccc1
N=c1c(S(=O)(=O)c2ccccc2)cc2c(=O)n3ccccc3nc2n1CCCN1CCOCC1
CCN(CC)C(=O)c1ncn(C)c1C(=O)N(CC)CC
O=C(c1ccc(F)cc1)N1CC2(C1)[C@H](c1ccccc1)[C@@H](CO)N2Cc1ccccn1
CCN(CC)CCNC(=O)c1ccc(NC(=O)c2ccc(-n3cncn3)c([N+](=O)[O-])c2)cc1
CN(c1ccccc1)S(=O)(=O)c1cc(C(=O)OCC(=O)N2CCN(C(=O)c3ccco3)CC2)ccc1Cl
Cc1noc(C)c1NC(=O)N(C)C[C@@H]1Oc2c(NC(=O)Nc3ccccc3)cccc2C(=O)N([C@H](C)CO)C[C@@H]1C

Activity change, negative = inhibition, inactive:
COc1ccc(C(=O)O)cc1S(=O)(=O)Nc1cc(C(F)(F)F)ccc1N1CCCCC1 239% [at 2.6 µM]
